Reference: ChEMBL document CHEMBL1201862, “PubChem BioAssay data set” (2004)
In all, about 360,000 compounds went through this assay and about 11,000 (3.1%) were called active. Inconclusive results (about 4%) are left out. The calls are words filed in the database; no cut-off is given here. Shown is part of a subset that was picked to be rich in actives.

What follows are compounds tested against Thioredoxin glutathione reductase (Schistosoma mansoni) (UniProt Q962Y6) (assay: qHTS Assay for the Inhibitors of Schistosoma Mansoni Peroxiredoxins. [Related pubchem assays: 1011 (Confirmation Concentration-Response Assay for Inhibitors of the Schistosoma mansoni Redox Cascade ), 448 (Schistosoma Mansoni Peroxiredoxins (Prx2) and thioredoxin glutathione reductase (TGR) coupled assay)]).
Format: functional
For `CC(=O)N1CCc2cc(S(=O)(=O)Nc3ccc(C)cc3)ccc21`, the Potency was 316 µM (active).
With `Cc1c(C(=O)N2CCCCC2)c(S(=O)(=O)NCCc2ccc(Cl)cc2)c(C)n1C` the Potency was “inactive”.
With `Cc1ccc(CNC(=O)C(=O)NCC2OCCN2S(=O)(=O)c2ccc3c(c2)OCCO3)cc1` (stereo unspecified) the Potency was 631 µM (active).
For `Cc1ccc(CNC(=O)C(NS(=O)(=O)c2cccc3nsnc23)C(C)C)cc1` (stereo unspecified), the Potency was “inactive”.
With `Nc1c2c(nn1-c1ccc(C(=O)O)cc1)CNC2` the Potency was “inactive”.
With `Cl.N[C@@H](CCC(=O)O)C(=O)O` the Potency was 5.01 µM (active).
